The nature of assay [1]: qHTS assay to test for compound auto fluorescence at 535 nm (green) in HEK293 cells (AID 720680). On the technique in general: Quantitative high-throughput screening tests each substance at several concentrations.
Assay [2] is described as follows: qHTS assay to test for compound auto fluorescence at 460 nm (blue) in HEK293 cell free culture (AID 720681). Summed up: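 Compounds were added to cell-free DMEM with 10% FBS and fluorescence read directly. The blue channel used 405 nm excitation and 460 nm emission, with triamterene as the reference fluorophore.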
Assay [3] in a line: qHTS assay to test for compound auto fluorescence at 535 nm (green) in HEK293 cell free culture (AID 720682). Summed up:
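Steps: dispense DMEM/10% FBS into empty wells; pin in compound or DMSO; measure fluorescence at 485/535 nm. Values are fluorescein equivalents.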

Assay [4] in a line: qHTS assay to test for compound auto fluorescence at 590 nm (red) in HEK293 cell free culture (AID 720683). Summed up:
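Cell-free wells of DMEM with 10% FBS received compound, and intrinsic fluorescence was read at excitation/emission 540/590 nm. Values expressed as equivalence to Rose Bengal sodium.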

Assay [5] is described as follows: qHTS assay to test for compound auto fluorescence at 590 nm (red) in HepG2 cell free culture (AID 720684). Summed up: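 Compound was pinned into wells holding MEM with 10% FBS and no cells, and red fluorescence was read at Ex/Em 540/590 nm. Signal is expressed as auto fluorescence equivalency relative to Rose Bengal sodium.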
The nature of assay [6]: qHTS assay to test for compound auto fluorescence at 535 nm (green) in HepG2 cell free culture (AID 720686).
The nature of assay [7]: qHTS assay to test for compound auto fluorescence at 460 nm (blue) in HepG2 cells (AID 720687). Summed up: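 HepG2 cells in MEM with 10% FBS, attached overnight at 37 C, were exposed to compound or DMSO for 1 hr at 37 C, 5% CO2. Blue fluorescence was read at 405/460 nm, with triamterene as reference fluorophore.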
The target of assay [8] is Glucocorticoid receptor (Homo sapiens) (UniProt P04150). Briefly: qHTS assay to identify small molecule agonists of the glucocorticoid receptor (GR) signaling pathway (AID 720691; active = well fitted activation curve with a large enough effect in the signal ratio in the repeat runs, not every such curve was filed as active; the % refers to the signal ratio). Conditions: GR-bla HeLa, beta-lactamase reporter ratio, 18 h; activation: at 62.4 µM (top of the series). Summed up: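 GR-bla HeLa cells carrying a GRE-driven beta-lactamase reporter, exposed to compounds for 18 h at 37 C. Reporter activation read as fluorescence after 2 h with LiveBLAzer B/G FRET substrate at room temperature.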
Chain of Glucocorticoid receptor (Homo sapiens) (P04150 whole entry, looked up): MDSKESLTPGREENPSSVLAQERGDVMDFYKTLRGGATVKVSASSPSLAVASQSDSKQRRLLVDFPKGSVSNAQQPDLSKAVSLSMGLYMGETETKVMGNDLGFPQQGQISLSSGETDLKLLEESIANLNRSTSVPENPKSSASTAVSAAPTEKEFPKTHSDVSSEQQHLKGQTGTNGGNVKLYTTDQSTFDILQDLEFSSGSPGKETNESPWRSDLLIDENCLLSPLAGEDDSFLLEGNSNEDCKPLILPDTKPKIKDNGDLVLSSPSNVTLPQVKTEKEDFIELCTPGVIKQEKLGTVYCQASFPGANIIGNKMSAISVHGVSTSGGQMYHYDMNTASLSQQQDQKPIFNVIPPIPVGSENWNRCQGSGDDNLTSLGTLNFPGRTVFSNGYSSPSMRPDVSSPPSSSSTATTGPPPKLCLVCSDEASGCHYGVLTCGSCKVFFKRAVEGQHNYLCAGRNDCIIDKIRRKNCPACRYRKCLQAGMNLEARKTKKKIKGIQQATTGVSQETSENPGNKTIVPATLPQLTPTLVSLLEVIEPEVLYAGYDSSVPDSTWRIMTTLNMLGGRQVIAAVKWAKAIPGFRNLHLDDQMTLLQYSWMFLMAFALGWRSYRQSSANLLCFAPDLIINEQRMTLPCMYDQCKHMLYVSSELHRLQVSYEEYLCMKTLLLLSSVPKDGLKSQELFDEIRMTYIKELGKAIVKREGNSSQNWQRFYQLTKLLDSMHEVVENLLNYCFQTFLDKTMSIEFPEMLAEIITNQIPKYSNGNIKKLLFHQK

Assay [9] can be described thus: qHTS assay to identify small molecule antagonists of the glucocorticoid receptor (GR) signaling pathway - cell viability counter screen (AID 720693). Also: nearly all actives have a fitted effect of over 55% in size.
The nature of assay [10]: qHTS assay for identifying genotoxic compounds that show differential cytotoxicity against isogenic chicken DT40 cell lines with known DNA damage response pathways - Rev3 mutant cell line (AID 743014). Also: nearly all actives have a fitted effect of over 55% in size. Also: potency is read from the fitted curve at half-maximal effect.
Assay [11] is described as follows: qHTS assay for identifying genotoxic compounds that show differential cytotoxicity against isogenic chicken DT40 cell lines with known DNA damage response pathways - Rad54/Ku70 mutant cell line (AID 743015). Also: nearly all actives have a fitted effect of over 60% in size. Also: potency is read from the fitted curve at half-maximal effect.
Assay [12] in a line: qHTS assay to identify small molecule antagonists of the androgen receptor (AR) signaling pathway using the MDA cell line - cell viability counter screen (AID 743041; also: nearly all actives have a fitted effect of over 45% in size). A digest of the protocol:
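MDA-kb2 AR-luc cells (MMTV-luciferase, AR/GR responsive) treated with compounds plus R1881 agonist for 16 h at 37C. CellTiter-Fluor added at 15.5 h; fluorescence read after 30 min in the same wells.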

Assay [13] concerns the target Glucocorticoid receptor (Homo sapiens) (UniProt P04150). Briefly: qHTS assay to identify small molecule antagonists of the glucocorticoid receptor (GR) signaling pathway (AID 720692; active = well fitted inhibition curve with a large enough effect in the signal ratio in the repeat runs, not every such curve was filed as active; the % refers to the signal ratio). A digest of the protocol:
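GR-bla HeLa cells carrying a GRE-driven beta-lactamase reporter received compound after 4 h plating, then dexamethasone (5 nM final). After 18 h at 37C, the FRET substrate was loaded for 2 h at room temperature and fluorescence read.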

Assay [14] is described as follows: qHTS assay for identifying genotoxic compounds that show differential cytotoxicity against isogenic chicken DT40 cell lines with known DNA damage response pathways - wild type cell line (AID 743012). Also: nearly all actives have a fitted effect of over 60% in size. Also: potency is read from the fitted curve at half-maximal effect. Summed up: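 Wild-type DT40 cells (300/well) exposed to compounds for 40 hours at 37 C/5% CO2. Viability read by CellTiter-Glo luminescence after 30 min at room temperature.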

Assay [15] is described as follows: qHTS assay to identify small molecule antagonists of the androgen receptor (AR) signaling pathway - cell viability counter screen (AID 743033; also: nearly all actives have a fitted effect of over 45% in size; also: potency is read from the fitted curve at half-maximal effect).
Assay [16] has as its target Androgen receptor (Homo sapiens) (UniProt P10275). Briefly: qHTS assay to identify small molecule antagonists of the androgen receptor (AR) signaling pathway (AID 743035; active = well fitted inhibition curve with a large enough effect in the signal ratio in the repeat runs, not every such curve was filed as active; the % refers to the signal ratio). Summed up: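 HEK293 cells stably carrying UAS-beta-lactamase reporter, 2,000/well, given compounds plus R1881 agonist and incubated 16 h at 37C. LiveBLAzer B/G FRET substrate then added for 2 h at room temperature before fluorescence reading.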

Assay [17] shares this target. Description: qHTS assay to identify small molecule agonists of the androgen receptor (AR) signaling pathway (AID 743036; active = well fitted activation curve with a large enough effect in the signal ratio in the repeat runs, with a control signal flat, not every such curve was filed as active; the % refers to the signal ratio). Summed up:
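Reporter line: GeneBLAzer AR-UAS-bla-GripTite (HEK293). Steps: plate cells, 4 h rest, add compounds, 16 h at 37C, add LiveBLAzer B/G substrate, 2 h at RT, read fluorescence.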

Assay [18] shares this target. Description: qHTS assay to identify small molecule agonists of the androgen receptor (AR) signaling pathway using the MDA cell line (AID 743040; also: nearly all actives have a fitted effect of over 20% in size). A digest of the protocol:
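MDA-kb2 breast carcinoma cells carrying MMTV-luciferase (responsive to AR and GR), plated 5 h then treated 16 h with compounds at 37C, 0% CO2. Read-out was ONE-Glo luminescence after 30 min at room temperature.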

For assay [19] the target is unchanged. Description: qHTS assay to identify small molecule antagonists of the androgen receptor (AR) signaling pathway using the MDA cell line (AID 743042; also: nearly all actives have a fitted effect of over 55% in size). Summed up: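 MDA-kb2 breast carcinoma cells carrying MMTV-luciferase (AR/GR responsive) were co-treated with compounds and the agonist R1881 for 16 h at 37C. Inhibition read as ONE-Glo luminescence; CellTiter-Fluor fluorescence measured in parallel for cytotoxicity.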

Results filed as inconclusive are left out. Active and inactive are the calls of the source. Unless noted, calls follow the shape of the dose curve; as a rule, active = well fitted curve in the direction sought with a large enough effect in the repeat runs; inconclusive = weak or mixed curves; inactive = no such curve, though single readings can be large; an effect the other way counts as inactive or inconclusive.

This is an account of results in PubChem BioAssay (Tox21).

Chain of Androgen receptor (Homo sapiens) (P10275 whole entry, looked up): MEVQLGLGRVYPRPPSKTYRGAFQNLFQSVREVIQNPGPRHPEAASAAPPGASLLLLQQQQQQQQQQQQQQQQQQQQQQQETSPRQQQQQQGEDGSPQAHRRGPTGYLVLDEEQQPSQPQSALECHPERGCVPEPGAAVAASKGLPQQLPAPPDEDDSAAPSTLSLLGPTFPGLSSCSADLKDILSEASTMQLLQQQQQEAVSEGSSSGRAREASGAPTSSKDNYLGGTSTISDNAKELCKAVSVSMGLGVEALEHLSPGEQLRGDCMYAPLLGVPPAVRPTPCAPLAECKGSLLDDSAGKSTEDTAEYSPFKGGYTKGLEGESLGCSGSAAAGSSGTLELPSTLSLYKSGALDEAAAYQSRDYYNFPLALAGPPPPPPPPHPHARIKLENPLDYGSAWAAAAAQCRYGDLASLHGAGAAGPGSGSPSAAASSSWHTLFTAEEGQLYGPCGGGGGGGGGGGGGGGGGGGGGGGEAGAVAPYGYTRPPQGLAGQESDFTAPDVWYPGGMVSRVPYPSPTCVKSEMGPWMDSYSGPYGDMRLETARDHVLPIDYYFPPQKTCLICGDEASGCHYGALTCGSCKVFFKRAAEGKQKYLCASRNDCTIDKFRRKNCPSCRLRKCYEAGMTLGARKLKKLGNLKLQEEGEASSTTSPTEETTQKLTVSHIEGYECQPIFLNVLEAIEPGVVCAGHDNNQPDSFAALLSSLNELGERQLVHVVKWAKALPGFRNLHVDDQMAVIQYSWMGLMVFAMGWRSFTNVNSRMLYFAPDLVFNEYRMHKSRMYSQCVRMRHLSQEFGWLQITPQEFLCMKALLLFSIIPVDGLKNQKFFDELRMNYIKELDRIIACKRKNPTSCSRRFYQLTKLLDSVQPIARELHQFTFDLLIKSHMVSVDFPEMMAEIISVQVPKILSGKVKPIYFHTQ

Consider `O=C1OC(=O)c2cc(-c3ccc4c(c3)C(=O)OC4=O)ccc21`, for which the call in [1], in assay [3], in assay [4] and in assay [5] was inactive. The Potency entry in assay [2], in assay [6], in [7], in [8], in assay [9] and in assay [12] was “inactive” in each case. Also, the Potency in [10] and in [11] was 54.5 µM (active) in each case.
As to `CC(=O)OCC1=C(C(=O)O)N2C(=O)[C@@H](NC(=O)Cc3ccccc3)[C@H]2SC1`, the result in assay [1], in [3], in assay [4] and in assay [5] was inactive. For the same compound, the Potency result in [2], in assay [6], in assay [7], in assay [8], in assay [13] and in assay [9] was “inactive” each time. In addition, the Potency result in assay [14], in assay [10], in assay [11], in assay [15], in [16] and in assay [17] was “inactive” throughout. The Potency result in assay [18], in assay [12] and in [19] was “inactive” in each case.
For the compound `CCCCCCCCCCCCCC(=O)OCC(COP(=O)([O-])OCC[N+](C)(C)C)OC(=O)CCCCCCCCCCCCC` (configuration not stated), the compound was classed as inactive in assay [1], in assay [3], in assay [4] and in assay [5]. Further, the Potency entry in assay [2], in [6], in assay [8], in assay [13], in assay [9] and in assay [14] was “inactive” in each case. The Potency result in assay [10], in assay [15] and in [12] was “inactive” each time.
Consider `CC/C=C\C/C=C\C/C=C\C/C=C\C/C=C\CCCC(=O)O`, for which the compound was called inactive in assay [1], in assay [3], in [4] and in assay [5]. Besides, the Potency result in [2], in assay [6], in [7], in assay [8], in [9] and in assay [10] was “inactive” throughout. In addition, the Potency result in assay [11], in assay [15] and in assay [12] was “inactive” each time.
For `O=C(Nc1ccccc1)c1cc(Cl)ccc1O`, the call in assay [1], in assay [3], in assay [4] and in assay [5] was inactive. For the same compound, the Potency result in assay [2], in assay [6], in assay [7] and in assay [8] was “inactive” each time. The Potency in [14] is 13.7 µM (active); in assay [10] it was 9.69 µM (active); in assay [11] it was 9.69 µM (active); in assay [15] it was 11 µM (active).
As to `COc1ccc([C@@H]2CC(=O)c3c(O)cc(O[C@@H]4O[C@H](CO[C@@H]5O[C@@H](C)[C@H](O)[C@@H](O)[C@H]5O)[C@@H](O)[C@H](O)[C@H]4O)cc3O2)cc1O`, the compound was called inactive in assay [1], in assay [3], in assay [4] and in assay [5]. Also, the Potency result in assay [2], in assay [6], in assay [7], in assay [8], in assay [13] and in assay [9] was “inactive” throughout. Moreover, the Potency result in assay [14], in assay [11], in assay [15], in assay [17], in assay [18] and in assay [12] was “inactive” throughout. Moreover, the Potency result in assay [19] was “inactive”.
With `O=C(O)COc1ccccc1/C=N/NC(=O)c1ccncc1`, the outcome in assay [1], in assay [3], in [4] and in assay [5] was inactive. In addition, the Potency entry in [2], in assay [6], in [9], in [14], in assay [10] and in [11] was “inactive” throughout. The Potency result in [15], in assay [16], in [17], in assay [18], in assay [12] and in [19] was “inactive” in each case.
